Screen size: about 5,500 compounds; about 2,000 (36%) were called active. Not shown: some 18% with an inconclusive outcome. Rule as the data show it: active = normalized growth mostly below about 0.91 (no sharp cut-off); inconclusive = no clear call, values can overlap the other calls; inactive = mostly above about 0.92. The list shows a part of the results.
Assay: chemical genetic growth profiling, strain panel (AID 1159580);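 also: tested at 20 µM; growth read once vehicle control cultures reached saturation at 30 °C; 1 = growth at the plate median or of vehicle wells; lower values mean less growth of the strain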
Conditions: growth OD

Measured: normalized growth

CC12CCC3C(CC=C4CC(O)CCC43C)C1CCC2=O (stereo not drawn)
inactive: S. cerevisiae deletion strains, locus YAL013W, strain DEP1, hits give low values 0.948 | S. cerevisiae deletion strains, locus YBL061C, strain skt5, hits give low values 0.936 | S. cerevisiae deletion strains, locus YBR023C, strain chs3, hits give low values 0.933 | S. cerevisiae deletion strains, locus YBR171W, strain sec66, hits give low values 0.978 | S. cerevisiae deletion strains, locus YBR229C, strain ROT2, hits give low values 1.02 | S. cerevisiae deletion strains, locus YBR231C, strain swc5, hits give low values 0.926 | S. cerevisiae deletion strains, locus YCL069W, strain vba3, hits give low values 0.94 | S. cerevisiae deletion strains, locus YCR088W, strain abp1, hits give low values 1.02 | S. cerevisiae deletion strains, locus YDL005C, strain med2, hits give low values 0.995 | S. cerevisiae deletion strains, locus YDL040C, strain nat1, hits give low values 1.02 | S. cerevisiae deletion strains, locus YDL101C, strain DUN1, hits give low values 0.994 | S. cerevisiae deletion strains, locus YDL185W, strain tfp1, hits give low values 1.04 | S. cerevisiae deletion strains, locus YDL192W, strain arf1, hits give low values 0.934 | S. cerevisiae deletion strains, locus YDR001C, strain nth1, hits give low values 1.03 | S. cerevisiae deletion strains, locus YDR069C, strain doa4, hits give low values 0.945 | S. cerevisiae deletion strains, locus YDR101C, strain arx1, hits give low values 0.955 | S. cerevisiae deletion strains, locus YDR159W, strain sac3, hits give low values 0.916 | S. cerevisiae deletion strains, locus YDR297W, strain sur2, hits give low values 0.95 | S. cerevisiae deletion strains, locus YDR334W, strain swr1, hits give low values 1.04 | S. cerevisiae deletion strains, locus YDR335W, strain msn5, hits give low values 0.961 | S. cerevisiae deletion strains, locus YDR388W, hits give low values 1.02 | S. cerevisiae deletion strains, locus YEL037C, strain rad23, hits give low values 1 | S. cerevisiae deletion strains, locus YEL061C, strain CIN8 (second series), hits give low values 1.01 | S. cerevisiae deletion strains, locus YER016W, strain bim1, hits give low values 1.01 | S. cerevisiae deletion strains, locus YER110C, hits give low values 1.06 | S. cerevisiae deletion strains, locus YER111C, strain swi4, hits give low values 1.01 | S. cerevisiae deletion strains, locus YER155C, strain BEM2, hits give low values 1.02 | S. cerevisiae deletion strains, locus YER167W, strain BCK2, hits give low values 0.929 | S. cerevisiae deletion strains, locus YGL078C, strain dbp3, hits give low values 0.979 | S. cerevisiae deletion strains, locus YGL167C, strain pmr1, hits give low values 1 | S. cerevisiae deletion strains, locus YGL227W, strain vid30, hits give low values 1.01 | S. cerevisiae deletion strains, locus YGL240W, strain doc1, hits give low values 0.911 | S. cerevisiae deletion strains, locus YGR078C, strain PAC10, hits give low values 0.887 | S. cerevisiae deletion strains, locus YHR013C, strain ard1, hits give low values 0.868 | S. cerevisiae deletion strains, locus YHR030C, strain SLT2, hits give low values 1.03 | S. cerevisiae deletion strains, locus YHR079C, strain IRE1 (second series), hits give low values 1.02 | S. cerevisiae deletion strains, locus YHR094C, strain hxt1, hits give low values 1.05 | S. cerevisiae deletion strains, locus YHR200W, strain rpn10, hits give low values 0.93 | S. cerevisiae deletion strains, locus YIL073C, strain SPO22, hits give low values 0.783 | S. cerevisiae deletion strains, locus YIL125W, strain kgd1, hits give low values 0.989 | S. cerevisiae deletion strains, locus YIR030C, strain dcg1, hits give low values 1 | S. cerevisiae deletion strains, locus YJL092W, strain hpr5, hits give low values 0.948 | S. cerevisiae deletion strains, locus YJL115W, strain asf1, hits give low values 0.997 | S. cerevisiae deletion strains, locus YJL134W, strain LCB3, hits give low values 1.03 | S. cerevisiae deletion strains, locus YJL154C, strain vps35, hits give low values 1.02 | S. cerevisiae deletion strains, locus YJL168C, strain set2, hits give low values 1.04 | S. cerevisiae deletion strains, locus YJL187C, strain SWE1 (second series), hits give low values 0.879 | S. cerevisiae deletion strains, locus YKL068W, hits give low values 1.02 | S. cerevisiae deletion strains, locus YKL085W, strain MDH1 (second series), hits give low values 0.983 | S. cerevisiae deletion strains, locus YKL085W, strain MDH1, hits give low values 0.983 | S. cerevisiae deletion strains, locus YKL190W, strain CNB1, hits give low values 0.929 | S. cerevisiae deletion strains, locus YKR001C, strain vps1, hits give low values 1.01 | S. cerevisiae deletion strains, locus YKR026C, strain gcn3, hits give low values 1.03 | S. cerevisiae deletion strains, locus YKR091W, strain srl3, hits give low values 1.02 | S. cerevisiae deletion strains, locus YLL041C, strain sdh2, hits give low values 0.999 | S. cerevisiae deletion strains, locus YLR058C, strain SHM2, hits give low values 0.908 | S. cerevisiae deletion strains, locus YLR102C, strain apc9, hits give low values 1.02 | S. cerevisiae deletion strains, locus YLR258W, strain gsy2, hits give low values 0.939 | S. cerevisiae deletion strains, locus YLR330W, strain CHS5, hits give low values 0.929 | S. cerevisiae deletion strains, locus YLR342W, strain FKS1, hits give low values 0.932 | S. cerevisiae deletion strains, locus YLR357W, strain rsc2, hits give low values 1.1 | S. cerevisiae deletion strains, locus YLR370C, strain arc18, hits give low values 0.993 | S. cerevisiae deletion strains, locus YLR371W, strain rom2, hits give low values 1.07 | S. cerevisiae deletion strains, locus YLR384C, strain iki3, hits give low values 1.03 | S. cerevisiae deletion strains, locus YML016C, strain PPZ1, hits give low values 0.979 | S. cerevisiae deletion strains, locus YML120C, strain ndi1, hits give low values 0.92 | S. cerevisiae deletion strains, locus YML124C, strain tub3, hits give low values 1 | S. cerevisiae deletion strains, locus YMR078C, strain ctf18, hits give low values 1.02 | S. cerevisiae deletion strains, locus YMR125W, strain sto1, hits give low values 0.971 | S. cerevisiae deletion strains, locus YMR129W, hits give low values 0.975 | S. cerevisiae deletion strains, locus YMR223W, strain ubp8, hits give low values 0.946 | S. cerevisiae deletion strains, locus YMR231W, strain pep5, hits give low values 0.989 | S. cerevisiae deletion strains, locus YMR263W, strain SAP30, hits give low values 0.976 | S. cerevisiae deletion strains, locus YMR307W, strain GAS1, hits give low values 1.11 | S. cerevisiae deletion strains, locus YNL067W, strain RPL9B, hits give low values 0.917 | S. cerevisiae deletion strains, locus YNL153C, strain GIM3, hits give low values 0.887 | S. cerevisiae deletion strains, locus YNL233W, strain BNI4, hits give low values 0.889 | S. cerevisiae deletion strains, locus YNL250W, strain rad50, hits give low values 0.947 | S. cerevisiae deletion strains, locus YNL271C, strain bni1, hits give low values 0.993 | S. cerevisiae deletion strains, locus YNL298W, strain CLA4, hits give low values 0.929 | S. cerevisiae deletion strains, locus YNL322C, strain KRE1 (second series), hits give low values 1.01 | S. cerevisiae deletion strains, locus YNR049C, strain mso1, hits give low values 1.01 | S. cerevisiae deletion strains, locus YOL006C, strain TOP1, hits give low values 0.572 | S. cerevisiae deletion strains, locus YOL012C, strain htz1 1.48 | S. cerevisiae deletion strains, locus YOR061W, strain CKA2, hits give low values 0.907 | S. cerevisiae deletion strains, locus YOR069W, strain VPS5, hits give low values 0.962 | S. cerevisiae deletion strains, locus YOR080W, strain dia2, hits give low values 0.974 | S. cerevisiae deletion strains, locus YOR106W, strain vam3, hits give low values 0.89 | S. cerevisiae deletion strains, locus YOR136W, strain idh2, hits give low values 1.01 | S. cerevisiae deletion strains, locus YOR144C, strain elg1, hits give low values 0.987 | S. cerevisiae deletion strains, locus YOR265W, strain rbl2, hits give low values 0.969 | S. cerevisiae deletion strains, locus YOR316C, strain cot1, hits give low values 1.04 | S. cerevisiae deletion strains, locus YPL240C, strain hsp82, hits give low values 1.01 | S. cerevisiae deletion strains, locus YPL241C, strain CIN2, hits give low values 1.02 | S. cerevisiae deletion strains, locus YPR119W, strain clb2, hits give low values 1.05 | S. cerevisiae deletion strains, locus YPR141C, strain kar3, hits give low values 1.06 | S. cerevisiae deletion strains, locus YPR167C, strain met16, hits give low values 0.928
active: S. cerevisiae deletion strains, locus YAL021C, strain ccr4, hits give low values 0.838 | S. cerevisiae deletion strains, locus YAL026C, strain drs2, hits give low values 0.582 | S. cerevisiae deletion strains, locus YAL030W, strain snc1, hits give low values 0.927 | S. cerevisiae deletion strains, locus YBR009C, strain hhf1, hits give low values 0.834 | S. cerevisiae deletion strains, locus YBR021W, strain FUR4, hits give low values 0.752 | S. cerevisiae deletion strains, locus YBR279W, strain paf1, hits give low values 0.876 | S. cerevisiae deletion strains, locus YCL011C, strain gbp2, hits give low values 0.886 | S. cerevisiae deletion strains, locus YCL016C, strain dcc1, hits give low values 0.9 | S. cerevisiae deletion strains, locus YCL029C, strain bik1, hits give low values 0.904 | S. cerevisiae deletion strains, locus YDL035C, strain GPR1, hits give low values 0.787 | S. cerevisiae deletion strains, locus YDL074C, strain BRE1, hits give low values 0.778 | S. cerevisiae deletion strains, locus YDL134C, strain PPH21, hits give low values 0.85 | S. cerevisiae deletion strains, locus YDR137W, strain rgp1, hits give low values 0.473 | S. cerevisiae deletion strains, locus YDR162C, strain NBP2, hits give low values 0.828 | S. cerevisiae deletion strains, locus YDR195W, strain ref2 1.54 [resistant] | S. cerevisiae deletion strains, locus YDR318W, strain mcm21, hits give low values 0.886 | S. cerevisiae deletion strains, locus YDR392W, strain spt3, hits give low values 0.234 | S. cerevisiae deletion strains, locus YDR502C, strain sam2, hits give low values 0.879 | S. cerevisiae deletion strains, locus YEL003W, strain gim4, hits give low values 0.88 | S. cerevisiae deletion strains, locus YER015W, strain faa2, hits give low values 0.869 | S. cerevisiae deletion strains, locus YER155C, strain BEM2 (second series), hits give low values 0.84 | S. cerevisiae deletion strains, locus YFR010W, strain ubp6, hits give low values 0.891 | S. cerevisiae deletion strains, locus YGL086W, strain mad1, hits give low values 0.888 | S. cerevisiae deletion strains, locus YGL173C, strain kem1, hits give low values 0.879 | S. cerevisiae deletion strains, locus YGL248W, strain PDE1, hits give low values 0.857 | S. cerevisiae deletion strains, locus YGL253W, strain hxk2, hits give low values 0.791 | S. cerevisiae deletion strains, locus YGR135W, strain pre9, hits give low values 0.871 | S. cerevisiae deletion strains, locus YGR252W, strain gcn5, hits give low values 0.62 | S. cerevisiae deletion strains, locus YHR027C, strain rpn1, hits give low values 0.895 | S. cerevisiae deletion strains, locus YHR129C, strain ARP1, hits give low values 0.905 | S. cerevisiae deletion strains, locus YHR142W, strain chs7, hits give low values 0.768 | S. cerevisiae deletion strains, locus YIL066C, strain RNR3, hits give low values 0.823 | S. cerevisiae deletion strains, locus YJL095W, strain BCK1 (second series), hits give low values 0.825 | S. cerevisiae deletion strains, locus YJL095W, strain BCK1, hits give low values 0.655 | S. cerevisiae deletion strains, locus YJL129C, strain trk1, hits give low values 0.801 | S. cerevisiae deletion strains, locus YJL164C, strain tpk1, hits give low values 0.845 | S. cerevisiae deletion strains, locus YJL166W, strain qcr8, hits give low values 0.813 | S. cerevisiae deletion strains, locus YKL009W, strain mrt4, hits give low values 0.868 | S. cerevisiae deletion strains, locus YKL160W, strain elf1, hits give low values 0.858 | S. cerevisiae deletion strains, locus YLL001W, strain dnm1, hits give low values 0.902 | S. cerevisiae deletion strains, locus YLL026W, hits give low values 0.88 | S. cerevisiae deletion strains, locus YLR027C, strain aat2, hits give low values 0.849 | S. cerevisiae deletion strains, locus YLR039C, strain RIC1, hits give low values 0.516 | S. cerevisiae deletion strains, locus YLR221C, strain rsa3, hits give low values 0.779 | S. cerevisiae deletion strains, locus YLR262C, strain YPT6 (second series), hits give low values 0.441 | S. cerevisiae deletion strains, locus YLR268W, strain sec22, hits give low values 0.882 | S. cerevisiae deletion strains, locus YLR320W, strain mms22, hits give low values 0.429 | S. cerevisiae deletion strains, locus YLR342W, strain FKS1 (second series), hits give low values 0.781 | S. cerevisiae deletion strains, locus YLR418C, strain cdc73, hits give low values 0.766 | S. cerevisiae deletion strains, locus YML032C, strain rad52, hits give low values 0.855 | S. cerevisiae deletion strains, locus YMR058W, strain fet3, hits give low values 0.885 | S. cerevisiae deletion strains, locus YMR205C, strain PFK2, hits give low values 0.811 | S. cerevisiae deletion strains, locus YNL071W, strain lat1, hits give low values 0.513 | S. cerevisiae deletion strains, locus YNL209W, strain ssb2, hits give low values 0.927 | S. cerevisiae deletion strains, locus YNL248C, strain rpa49, hits give low values 0.777 | S. cerevisiae deletion strains, locus YNL307C, strain MCK1, hits give low values 0.707 | S. cerevisiae deletion strains, locus YNL322C, strain KRE1, hits give low values 0.924 | S. cerevisiae deletion strains, locus YNR052C, strain pop2, hits give low values 0.861 | S. cerevisiae deletion strains, locus YOL147C, strain pex11, hits give low values 0.91 | S. cerevisiae deletion strains, locus YOR001W, strain rrp6, hits give low values 0.8 | S. cerevisiae deletion strains, locus YOR070C, strain gyp1, hits give low values 0.81 | S. cerevisiae deletion strains, locus YOR083W, strain WHI5, hits give low values 0.86 | S. cerevisiae deletion strains, locus YOR184W, strain ser1, hits give low values 0.694 | S. cerevisiae deletion strains, locus YOR270C, strain vph1, hits give low values 0.578 | S. cerevisiae deletion strains, locus YOR290C, strain snf2, hits give low values 0.848 | S. cerevisiae deletion strains, locus YPL051W, strain arl3, hits give low values 0.861 | S. cerevisiae deletion strains, locus YPL078C, strain atp4, hits give low values 0.864 | S. cerevisiae deletion strains, locus YPL106C, strain sse1, hits give low values 1.27 [resistant] | S. cerevisiae deletion strains, locus YPR163C, strain tif3, hits give low values 0.893 | S. cerevisiae deletion strains, strain wtn01, hits give low values 0.854 | S. cerevisiae strains, strain wild type, hits give low values 0.877

Source: PubChem BioAssay AID1159580 (chemical genetic matrix, 2015)
